# Assay results: PubChem BioAssay (Tox21)
# Inconclusive results are not listed. Entries that show only a call come without a potency. Unmarked numbers belong to inactive results. Active and inactive are the calls of the source. Calls follow the shape of the dose curve; as a rule, active = well fitted inhibition curve with a large enough effect in the signal ratio in the repeat runs (not every such curve was filed as active); inconclusive = weak or mixed curves, or effect the other way; inactive = no such curve, though single readings can be large or run the other way; the % refers to the signal ratio.
# Target: Vitamin D3 receptor (Homo sapiens) (UniProt P11473)
# Assay: qHTS assay to identify small molecule antagonists of the vitamin D receptor (VDR) signaling pathway (AID 743223)
# Conditions: VDR-UAS-bla HEK293T, beta-lactamase FRET ratio, 16 h; series mostly up to 61 µM
# Source text: U.S. Tox21 Program National Center for Advancing Translational Sciences [NCATS] NIH Chemical Genomics Center [NCGC] U.S. Environmental Protection Agency [EPA] National Institutes of Environmental Health Sciences [NIEHS] National Toxicology Program [NTP] U.S. Food and Drug Administration [FDA] Tox21 Assay Overview: The vitamin D receptor (VDR), a member of nuclear hormone receptor superfamily, plays a critical role in calcium homeostasis and bone metabolism. It is also involved in cell differentiation and growth, and thrombogenicity.
# Tox21 Assay Protocol Summary: VDR-bla cells were dispensed at 2,000 cells/5 uL of assay medium per well into black wall/clear-bottom 1536-well plates using a Multidrop Combi (Thermo Fisher Scientific, Waltham, MA) dispenser. After the assay plates were incubated at a 37C and 5% CO2 for 4 h, 23 nL of compounds dissolved in DMSO, positive controls or DMSO only was transferred to the assay plate by a Pintool station (Kalypsys, San Diego, CA), followed by addition of 1 uL of 1alpha, 25-Dihydroxy Vitamin D3 (3 nM, final concentration in the wells) using a Bioraptr Flying Reagent Dispenser (FRD) workstation (Beckman Coulter, Indianapolis, IN). The plates were incubated at 37C and 5% CO2 for 16 h, and then 1 uL of LiveBLAzerTM B/G FRET substrate was added using a Bioraptr FRD. The plates were incubated at room temperature for 2 h and fluorescence intensity was measured by an Envision plate reader (PerkinElmer, Shelton, CT).
# Potency is read from the fitted curve at half-maximal effect.
# Sequence of Vitamin D3 receptor (Homo sapiens) (P11473 whole entry, looked up): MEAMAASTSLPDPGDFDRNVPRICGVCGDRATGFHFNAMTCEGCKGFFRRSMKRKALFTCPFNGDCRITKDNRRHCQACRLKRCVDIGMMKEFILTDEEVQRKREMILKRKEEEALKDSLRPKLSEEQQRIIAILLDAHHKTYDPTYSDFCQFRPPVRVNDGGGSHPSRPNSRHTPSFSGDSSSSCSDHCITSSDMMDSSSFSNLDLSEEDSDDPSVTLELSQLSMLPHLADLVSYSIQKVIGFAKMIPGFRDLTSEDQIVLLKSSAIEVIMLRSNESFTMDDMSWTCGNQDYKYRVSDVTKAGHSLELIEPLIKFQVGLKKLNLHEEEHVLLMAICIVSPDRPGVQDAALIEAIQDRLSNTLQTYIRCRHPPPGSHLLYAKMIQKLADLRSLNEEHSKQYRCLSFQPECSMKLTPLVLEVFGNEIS
Compound,Potency,"activity change, negative = inhibition"
CCCC(C)C,inactive,
NCCCN(CCO)CCO,inactive,
O=C(O)/C=C/c1cnc[nH]1,inactive,
CC(C)c1ccccc1C(C)C,inactive,
CCCCC(CC)(CO)CO,inactive,
CC(=O)CC(=O)c1ccccc1,inactive,
Oc1ccc(C(O)CNCCCCCCNCC(O)c2ccc(O)c(O)c2)cc1O (stereo not given),inactive,
Cc1ccc2c(ccc3ccccc32)c1,inactive,
CC(C)(C)C1CCCCC1O (stereo not given),inactive,
O=C1[C@H](CC[C@H](O)c2ccc(F)cc2)[C@@H](c2ccc(O)cc2)N1c1ccc(F)cc1,inactive,
CCCCOC(O)CC (stereo not given),inactive,
CCCCCCCCCC=O,inactive,
CC(=O)Nc1ccc(/C=N/NC(N)=S)cc1,inactive,
COC(=O)CSc1cc(N=c2sc(=O)n3n2CCCC3)c(F)cc1Cl,inactive,
CC[C@H](C)[C@@H](C(=O)O)n1sc2ccccc2c1=O,inactive,
CCN(CC)CCOc1ccc2c(c1)C(=O)c1cc(OCCN(CC)CC)ccc1-2,21.3 µM (active),
CC(C)(C)c1cc(CCC(=O)OCC(COC(=O)CCc2cc(C(C)(C)C)c(O)c(C(C)(C)C)c2)(COC(=O)CCc2cc(C(C)(C)C)c(O)c(C(C)(C)C)c2)COC(=O)CCc2cc(C(C)(C)C)c(O)c(C(C)(C)C)c2)cc(C(C)(C)C)c1O,inactive,
CCCCOc1ccc(CC(=O)NO)cc1,inactive,
CCN(CCO)CCCC(C)Nc1ccnc2cc(Cl)ccc12 (stereo not given),,-3.93% [at 6.95 µM]
Cc1ccc(O)c([C@H](CCN(C(C)C)C(C)C)c2ccccc2)c1,inactive,

Compound,Potency,"activity change, negative = inhibition"
CCOC(=S)SSC(=S)OCC,inactive,
O=C=NC1CCC(CC2CCC(N=C=O)CC2)CC1 (stereo not given),inactive,
CC(=O)OCCc1ccccc1,inactive,
CC(C)(C)c1ccc(OCC2CO2)cc1 (stereo not given),inactive,
O=S1(=O)c2cccc3cccc(c23)N1CCCN1CCN(c2ccc(F)cc2)CC1,inactive,
Cc1ccc(C(=O)C(C)CN2CCCCC2)cc1 (stereo not given),inactive,
O=c1c2ccccc2nnn1CCl,inactive,
CC(C)NCC(O)COc1ccc(CC(N)=O)cc1 (stereo not given),inactive,
Cc1ccc(C)o1,inactive,
CCCCCCc1ccc(N)cc1,inactive,
O=C(CCN1CCN2CCCC2C1)N1c2ccccc2Sc2ccc(Cl)cc21 (stereo not given),inactive,
O=C(NS(=O)(=O)/C=C/c1cccs1)c1ccc(F)cc1Br,inactive,
C1=Cc2ccccc2C1,inactive,
CCCCCCCCCCCCCCC1CO1 (stereo not given),inactive,
CCCCCC(CO)CCC (stereo not given),inactive,
CCCCCOC(=O)COc1cc(N2C(=O)C3=C(CCCC3)C2=O)c(F)cc1Cl,inactive,
COCCO,inactive,
CCN(CC)CCNC(C(=O)OCCC(C)C)c1ccccc1 (stereo not given),inactive,
CCOC(=O)C1=NN(c2ccccc2)C(=O)C1,inactive,
CC(=O)SCc1ccco1,inactive,
